Shown are actives, neighbours in structure and some others; about 2.1% of the full set was active somewhere.
U2OS ROS induce: raises reactive oxygen species in U2OS cancer cells. U2OS ROS induction, H2DCF-DA fluorescence. ROS induction (% of piperlongumine), % at 10 µM. actives 2% (n = 46,000). AID 624156; in the data active = ROS induction above about 79%, passing the limit was not always enough; inconclusive = no clear call, values can overlap the other calls;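 also: 0% = DMSO vehicle median and 100% = reference compound median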
PD-1 reversal: activators reversing PD-1 mediated T-cell inhibition; 29,000 tested, under 10 active; activation, % (concentration not given with the values); primary human CD4 T cells, PD-L1 beads, CellTiter-Glo 96 h; call rule not given here;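 also: 0% = median vehicle wells and 100% = positive control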
YB-1 expression: YB-1 expression inhibition; U2OS, qRT-PCR YB-1 vs CDIP delta delta Cp, 16 h; active compounds read high; zero = DMSO, each unit about twofold; delta delta Cp (YB-1 minus CDIP) (concentration not given with the values); actives 0.37% (n = 30,000);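 active = delta delta Cp rounded down to an integer at or above 3, about 3 SD of DMSO wells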;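 also: higher means less YB-1 transcript or more CDIP transcript relative to DMSO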
Numbers without * were called inactive.

Screening C[C@@H]1CCCCO[C@@H](CN(C)C(=O)Nc2cccc3ccccc23)[C@@H](C)CN([C@H](C)CO)C(=O)c2cc(NC(=O)c3ccccc3)ccc2O1 returned U2OS ROS induce inconclusive and YB-1 expression -0.28.
For C[C@@H]1CN([C@@H](C)CO)C(=O)Cc2cc(NC(=O)Nc3ccc4c(c3)OCO4)ccc2O[C@@H]1CN(C)C the results were U2OS ROS induce 99*, PD-1 reversal 2 and YB-1 expression 0.26.
`COCCOC(=O)N1C(=O)[C@@]2(c3cc(C#CCC(C(=O)OC)C(=O)OC)ccc31)[C@H](c1ccccc1OCCO)N1[C@H](c3ccccc3)[C@H](c3ccccc3)OC(=O)[C@H]1[C@@H]2C(=O)NC[C@H](O)c1ccccc1` gave U2OS ROS induce 320* and YB-1 expression -0.27.
`CN(/N=C/c1ccccc1)C1=NS(=O)(=O)c2ccccc21` gave U2OS ROS induce 96*, PD-1 reversal 1 and YB-1 expression 0.073.
C[C@H](CO)N1C[C@H](C)[C@H](CN(C)C(=O)Nc2ccc(F)cc2)Oc2ncc(C#Cc3cccc(F)c3)cc2C1=O was read as U2OS ROS induce 15 and YB-1 expression -0.21.
`CNC(=S)N(Cc1ccccc1)Cc1ccccc1` gave U2OS ROS induce -9.
For CCC(Sc1nnc2c3ccccc3n(CC)c2n1)C(=O)NC(C)c1ccccc1 (centres undefined) the results were U2OS ROS induce 18.
Screening Cc1ccc(C(C)C)c(OCC(=O)Nc2cc(-c3nc4ncccc4o3)ccc2C)c1 returned U2OS ROS induce -4.
CSC(=O)OCC1=C[C@H](O)[C@@H]2C(C(=O)O)=CO[C@@H](OC3OC(CO)C(O)C(O)C3O)[C@H]12 (some centres undefined) was read as U2OS ROS induce -9, PD-1 reversal 2 and YB-1 expression 4.1*.
`COc1ccc(S(=O)(=O)Nc2cccc3c2O[C@H](CN(C)Cc2ccc(Cl)c(Cl)c2)[C@@H](C)CN([C@H](C)CO)C3=O)cc1` gave U2OS ROS induce 5 and YB-1 expression -0.035.
CC(=O)OC[C@H]1O[C@@H](Oc2cc(OC(C)=O)c3c(=O)cc(-c4ccc(OC(C)=O)cc4)oc3c2)[C@H](OC(C)=O)[C@@H](OC(C)=O)[C@@H]1OC(C)=O was read as U2OS ROS induce 246* and YB-1 expression -0.013.
For NC(=O)NCC#Cc1ccc2c(c1)[C@]1(C(=O)N2)[C@H](c2ccc(OCCO)cc2)N2[C@H](c3ccccc3)[C@H](c3ccccc3)OC(=O)[C@H]2[C@@H]1C(=O)N1CCCCCCC1 the results were U2OS ROS induce -6 and YB-1 expression -0.41.
Screening Cc1ccc(CN(CC(=O)O)S(=O)(=O)c2c(C)cc(C)cc2C)cc1 returned U2OS ROS induce -3 and PD-1 reversal 3.
For O=C1O[C@H](c2ccccc2)[C@H](c2ccccc2)N2[C@H]1[C@@H](C(=O)N1CCN(c3ncccn3)CC1)[C@]1(C(=O)Nc3ccccc31)[C@H]2c1ccccc1OCCO the results were U2OS ROS induce 170* and YB-1 expression -0.21.
Screening CC(C)NC(=O)N(C)C[C@@H]1Oc2c(NC(=O)Nc3ccc4c(c3)OCO4)cccc2C(=O)N([C@H](C)CO)C[C@@H]1C returned U2OS ROS induce 17, PD-1 reversal 4 and YB-1 expression 0.1.
`CC(C)[C@H]1C=C(C(=O)NCc2ccccc2)O[C@@H](OCc2ccc(CO)cc2)C1` gave U2OS ROS induce 17 and YB-1 expression 7.6*.
Screening CC(=O)OCC(=O)[C@@]12OC3(CCCC3)O[C@@H]1CC1C3CCC4=CC(=O)C=C[C@]4(C)[C@@]3(F)[C@@H](O)C[C@@]12C (some centres undefined) returned U2OS ROS induce 129* and YB-1 expression -0.058.
For C[C@H](CO)N1C[C@H](C)[C@H](CN(C)C(=O)Nc2ccc(F)cc2)Oc2c(NC(=O)Nc3cccc4ccccc34)cccc2C1=O the results were U2OS ROS induce 35, PD-1 reversal -10 and YB-1 expression -0.093.
Screening C[C@H](CO)N1C[C@H](C)[C@H](CN(C)S(C)(=O)=O)Oc2c(NS(C)(=O)=O)cccc2C1=O returned U2OS ROS induce -5, PD-1 reversal 3 and YB-1 expression -0.44.
Screening COC(=O)C(Cc1c[nH]c2ccccc12)NS(=O)(=O)c1cccc2nonc12 (centres undefined) returned U2OS ROS induce 12, PD-1 reversal 1 and YB-1 expression 0.2.
For C[C@@H]1CCCCO[C@H](CN(C)C(=O)Nc2ccc3c(c2)OCO3)[C@@H](C)CN([C@H](C)CO)C(=O)c2cc(NC(=O)CCC(F)(F)F)ccc2O1 the results were U2OS ROS induce -6, PD-1 reversal 1 and YB-1 expression -0.0058.
COc1cc(OC)c(O[C@@H]2O[C@H](COC(=O)c3cc(O)c(O)c(O)c3)[C@@H](O)[C@H](O)[C@H]2O)c(OC)c1 was read as U2OS ROS induce 4, PD-1 reversal -2 and YB-1 expression 5.6*.
O=C(O)C1CCCCC1C(=O)Nc1ccc([N+](=O)[O-])cc1 (centres undefined) was read as U2OS ROS induce 2 and PD-1 reversal 2.
C[C@H]1CN([C@@H](C)CO)C(=O)c2cccc(NC(=O)Nc3ccc(F)cc3)c2O[C@@H]1CN(C)Cc1ccc2c(c1)OCO2 was read as U2OS ROS induce 16, PD-1 reversal -2 and YB-1 expression -0.11.
Screening C[C@@H]1CCCCO[C@H](CN(C)Cc2ccc(C(F)(F)F)cc2)[C@@H](C)CN([C@H](C)CO)C(=O)c2cc(NC(=O)C3CCCCC3)ccc2O1 returned U2OS ROS induce 87*, PD-1 reversal -5 and YB-1 expression -0.5.
For C[C@@H]1CN([C@H](C)CO)C(=O)c2cc(NC(=O)NC3CCCCC3)ccc2O[C@@H]1CN(C)Cc1ccc(-c2ccccc2)cc1 the results were U2OS ROS induce -2 and YB-1 expression 0.16.
Screening C[C@@H]1CN([C@@H](C)CO)C(=O)Cc2cc(NC(=O)c3ccncc3)ccc2O[C@@H]1CN(C)C(=O)Nc1ccccc1 returned U2OS ROS induce -1, PD-1 reversal -1 and YB-1 expression 0.12.
Screening C=CCOC(=O)[C@@H]1[C@H]2C(=O)O[C@H](c3ccccc3)[C@H](c3ccccc3)N2[C@H](c2ccc(OCCOC(=O)[C@@H]3C[C@@H]4C(=O)NCC(=O)N4[C@@H]3c3ccc(O)cc3)cc2)[C@@]12C(=O)Nc1ccc(I)cc12 returned U2OS ROS induce -9 and YB-1 expression 0.16.
C[C@@H]1CN([C@@H](C)CO)C(=O)c2cc(NC(=O)Cc3cn(C)c4ccccc34)ccc2O[C@@H]1CN(C)Cc1ccccc1 was read as U2OS ROS induce 13, PD-1 reversal -4 and YB-1 expression -0.45.
COc1ccc(-n2c(N)c(-c3nc4ccccc4s3)c3nc(C#N)c(C#N)nc32)cc1 was read as U2OS ROS induce 153*.
`CCOc1cccc2cc(-c3nc4ccccc4s3)c(=O)oc12` gave U2OS ROS induce 17, PD-1 reversal 2 and YB-1 expression 0.062.
Screening COc1ccccc1-n1c(SCC(=O)Nc2ccccc2C)nc2ccc(I)cc2c1=O returned U2OS ROS induce 26 and PD-1 reversal 1.
Screening COc1ccc([Si](C)(C)[C@H]2[C@H](CCO)O[C@@]3(C(=O)N(Cc4ccc(N5CCCCC5=O)cc4)c4ccccc43)[C@@H]2C)cc1 returned U2OS ROS induce 74 and YB-1 expression 0.21.
`COC(=O)C(C)Sc1nnc2c3ccccc3n(Cc3ccccc3)c2n1` (centres undefined) gave U2OS ROS induce 146* and PD-1 reversal -5.
Cc1noc(C)c1NC(=O)N(C)C[C@@H]1Oc2ccc(NS(=O)(=O)c3cn(C)cn3)cc2CC(=O)N([C@@H](C)CO)C[C@@H]1C was read as U2OS ROS induce -15, PD-1 reversal 1 and YB-1 expression -0.2.
